G9a block = qHTS Assay for Inhibitors of Histone Lysine Methyltransferase G9a. Histone-lysine N-methyltransferase EHMT2 (Homo sapiens), Q96KQ7. Potency, µM (top dose mostly 102 µM), for the others: top-dose activity, negative = inhibition, actives largely listed as inhibitors. G9a H3K9 monomethylation, AlphaScreen, 2 h. AID 504332, 2011. 8.8% of 350,000 active; also: % is scaled to controls: 0 for no effect and ±100 for the full control effect; nearly all actives have a fitted effect of over 75% in size
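AlphaScreen read-out: biotin-H3K9 peptide (500 nM) methylation by 20 nM enzyme with 20 uM SAM, 2 h at room temperature after 15 min compound preincubation; anti-monomethyl H3K9 antibody plus donor/acceptor beads, 10 min dark.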
L3MBTL1 block = qHTS Assay for the Inhibitors of L3MBTL1; Potency, µM (titrated, usually from 57.1 µM), for inactives: at the top dose activity, negative = inhibition, most hits filed as inhibitors; AlphaScreen L3MBTL1–H3K9me1 peptide binding; Lethal(3)malignant brain tumor-like protein 1 (Homo sapiens), Q9Y468; 0.66% of 230,000 active; also: % is scaled to controls: 0 for no effect and ±100 for the full control effect; nearly all actives have a fitted effect of over 60% in size
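AlphaScreen assay: L3MBTL1 (50 nM final) was preincubated 30 min at room temperature with biotinylated H3(1-15)K9me1 peptide (75 nM final), then 30 min with library compounds; streptavidin donor and nickel chelate acceptor beads (10 ug/mL final) added, 30 min dark.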
JMJD2A Tudor = qHTS Assay for Inhibitors of JMJD2A-Tudor Domain; Lysine-specific demethylase 4A (Homo sapiens), O75164; 4.4% of 390,000 active; AlphaScreen JMJD2A-Tudor / H3K4me3 peptide binding; Potency, µM (series often up to 114 µM), for the others: at the top dose activity change, negative = inhibition, usual class: inhibitors; also: % is scaled to controls: 0 for no effect and ±100 for the full control effect; nearly all actives have a fitted effect of over 50% in size
Target sequence (O75164 whole entry, looked up, the tested form may be a part): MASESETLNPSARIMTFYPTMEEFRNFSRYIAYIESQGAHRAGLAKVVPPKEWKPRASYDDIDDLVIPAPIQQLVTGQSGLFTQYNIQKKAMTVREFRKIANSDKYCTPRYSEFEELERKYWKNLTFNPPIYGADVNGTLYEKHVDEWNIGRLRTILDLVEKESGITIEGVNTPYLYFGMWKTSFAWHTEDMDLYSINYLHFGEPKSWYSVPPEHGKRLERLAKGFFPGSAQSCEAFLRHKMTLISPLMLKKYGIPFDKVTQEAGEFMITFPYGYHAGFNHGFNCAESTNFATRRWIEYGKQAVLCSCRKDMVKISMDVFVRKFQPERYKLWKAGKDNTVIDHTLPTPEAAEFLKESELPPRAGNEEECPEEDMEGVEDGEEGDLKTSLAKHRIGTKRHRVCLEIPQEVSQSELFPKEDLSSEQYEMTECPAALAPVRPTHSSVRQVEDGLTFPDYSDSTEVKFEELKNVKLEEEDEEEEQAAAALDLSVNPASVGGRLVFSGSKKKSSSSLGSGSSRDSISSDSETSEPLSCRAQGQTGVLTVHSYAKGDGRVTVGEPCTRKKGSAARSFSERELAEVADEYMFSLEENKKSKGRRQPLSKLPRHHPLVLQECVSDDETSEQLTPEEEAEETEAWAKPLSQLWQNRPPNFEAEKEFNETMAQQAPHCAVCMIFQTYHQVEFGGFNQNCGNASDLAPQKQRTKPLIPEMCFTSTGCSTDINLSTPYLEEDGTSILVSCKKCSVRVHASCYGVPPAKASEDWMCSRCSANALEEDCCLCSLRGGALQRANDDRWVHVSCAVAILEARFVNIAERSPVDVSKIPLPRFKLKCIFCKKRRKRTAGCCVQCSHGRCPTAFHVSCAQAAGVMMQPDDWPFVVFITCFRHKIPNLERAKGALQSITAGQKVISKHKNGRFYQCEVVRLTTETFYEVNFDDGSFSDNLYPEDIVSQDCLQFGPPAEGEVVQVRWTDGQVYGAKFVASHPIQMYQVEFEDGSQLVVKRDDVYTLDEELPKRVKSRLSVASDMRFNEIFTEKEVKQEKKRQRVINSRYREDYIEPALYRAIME
Sfp PPTase inh = qHTS Assay for Inhibitors of Bacillus subtilis Sfp phosphopantetheinyl transferase (PPTase); Biochemical Sfp PPTase activity, qHTS; Potency, µM, for the others: largest response in the series, negative = inhibition, usual class: inhibitors; 3.5% of 310,000 active; AID 1490, 2009;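 also: the enzyme is Sfp with the accession as filed and its product quenches rhodamine fluorescence; 0% = enzyme reaction without inhibitor and -100% = no enzyme wells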
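Sfp 15 nM + cpd, 15 min RT; start w/ rhodamine-CoA 5 uM, BHQ-2-YbbR 12.5 uM (final); 50 mM Hepes pH 7.6, 10 mM MgCl2, 0.01% NP-40, 0.01% BSA; read 525/598 nm at 0 and 30 min.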
BAZ2B inh = qHTS Assay for Inhibitors of BAZ2B; AID 504333, 2011; 4.4% of 360,000 active; AlphaScreen BAZ2B-H3K14Ac peptide displacement; Bromodomain adjacent to zinc finger domain protein 2B (Homo sapiens), Q9UIF8; Potency, µM (titrated, usually from 114 µM), inactives show at the top dose activity change, negative = inhibition, hits mostly inhibitors; also: % is scaled to controls: 0 for no effect and ±100 for the full control effect; nearly all actives have a fitted effect of over 60% in size
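Multi-concentration screen (max 110 uM) measuring displacement of acetylated histone H3 peptide from BAZ2B by AlphaScreen, using 50 nM protein, 50 nM peptide and 10 ug/mL streptavidin donor plus Ni-chelate acceptor beads.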
HP1b chromo inh = HTS for Inhibitors of HP1-beta Chromodomain Interactions with Methylated Histone Tails. 0.56% of 390,000 active. Potency, µM (doses to about 114 µM), for the others: at the top dose activity change, negative = inhibition, hits mostly inhibitors. Chromobox protein homolog 1 (Homo sapiens), P83916. AlphaScreen HP1-beta / biotin-H3K9me3 peptide binding; also: nearly all actives have a fitted effect of over 70% in size
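HP1-beta protein (50 nM final) preincubated 30 min at room temperature with biotinylated H3(1-18)K9me3 peptide (50 nM) in PBS pH 7.4, 0.01% Tween-20, then compound added for 30 min. AlphaScreen streptavidin donor/nickel chelate acceptor beads (10 ug/mL final), 30 min dark, luminescence read.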
Starred values were filed as active, the others as inactive; ! = not confirmed by another sample; [ ] = dose if it differs, or a comment. A selection: hits, their analogues and other compounds. The true share with any hit is near 12%. Calls follow the shape of the dose curve; as a rule, active = well fitted curve in the direction sought with a large enough effect; inconclusive = small, poorly fitted or top-dose-only effect, or another doubt; inactive = no such curve, though single readings can be large; an effect the other way counts as inactive or inconclusive. Potency is read from the fitted curve at half-maximal effect.

Screening CN1C(=O)NC(=O)/C(=C\C=C\c2ccccc2[N+](=O)[O-])C1=O returned G9a block 7.9µM*, L3MBTL1 block -1%, JMJD2A Tudor inconclusive, Sfp PPTase inh 18µM*, BAZ2B inh inconclusive and HP1b chromo inh inconclusive.
For CN1C(=O)C(=Cc2ccc(Sc3ccccc3)o2)C(=O)N(C)C1=S the results were JMJD2A Tudor 50µM* and HP1b chromo inh inconclusive.
Screening ClC1=C(Cl)C2(Cl)C(CBr)CC1(Cl)C2(Cl)Cl (stereo unspecified) returned G9a block 0%[12.7 µM] and Sfp PPTase inh -1%.
For COC(=O)C1=C(C(=O)OC)SC2(S1)C(C(=O)OC)=C(C(=O)OC)Sc1c2ssc1=O the results were JMJD2A Tudor 40µM* and HP1b chromo inh 16µM*.
`C[N+]1(C)CCO[C@](O)(c2ccc(-c3ccc([C@]4(O)C[N+](C)(C)CCO4)cc3)cc2)C1` gave G9a block 13%[21.5 µM] and Sfp PPTase inh 14%.
CCc1ccc(CNC(=O)C2CCN(C(=O)c3ccc(-n4c(C)cc5ccccc54)s3)CC2)cc1 was read as G9a block -29%[59 µM], JMJD2A Tudor -28%, BAZ2B inh inconclusive and HP1b chromo inh 23%.
`CCN(CC)c1ccc(N=Cc2c(O)n(-c3ccc(Cl)cc3)c(=O)[nH]c2=O)cc1` gave L3MBTL1 block -3%, JMJD2A Tudor -12%, Sfp PPTase inh -22%, BAZ2B inh -3% and HP1b chromo inh 66%.
For C[n+]1c(-c2ccccc2)cc(CCCCc2cc(-c3ccccc3)[n+](C)c(-c3ccccc3)c2)cc1-c1ccccc1 the results were G9a block 40µM*, L3MBTL1 block 1%, JMJD2A Tudor inconclusive, Sfp PPTase inh inconclusive, BAZ2B inh inconclusive and HP1b chromo inh -19%.
For CC(=O)OC1CC2C(C)(C)C(=O)C=C[C@]2(C)C2CC[C@]3(C)C(=CC(=O)OC3c3ccoc3)[C@]12C (stereo partly specified) the results were G9a block -25%[2.33 µM] and Sfp PPTase inh -11%.
COc1ccc(CCNCc2ccccc2)cc1 was read as G9a block 5%[2.33 µM], JMJD2A Tudor 7.1µM*, Sfp PPTase inh -26%, BAZ2B inh 25µM* and HP1b chromo inh inconclusive.
CCOC(=O)[C@]12Cc3cc(N(C)C)ccc3[C@H]1N(Cc1ccccc1)C(=O)c1ccccc12 was read as JMJD2A Tudor 16µM* and HP1b chromo inh -16%.
COc1ccc2[nH]c3c(c2c1)CCN1C(=O)C(CC(=O)NCc2cccc(C(F)(F)F)c2)C[C@H](C(=O)N2CCCCC2)[C@@]31C (stereo partly specified) was read as L3MBTL1 block -3%, JMJD2A Tudor inconclusive and HP1b chromo inh -4%.
`COc1cc(CNCCc2c[nH]c3ccccc23)cc(OC)c1` gave G9a block 32µM*, JMJD2A Tudor 3.5µM*, Sfp PPTase inh 2%, BAZ2B inh 50µM* and HP1b chromo inh inconclusive.
For O=C(O)Cc1ccccc1 the results were G9a block 19%[59 µM] and Sfp PPTase inh 2%.
`CC1OC(=O)C(C(C)C)NC(=O)C(C(C)C)OC(=O)C(C(C)C)NC(=O)C(C)OC(=O)C(C(C)C)NC(=O)C(C(C)C)OC(=O)C(C(C)C)NC(=O)C(C)OC(=O)C(C(C)C)NC(=O)C(C(C)C)OC(=O)C(C(C)C)NC1=O` (stereo unspecified) gave G9a block 17%[59 µM] and Sfp PPTase inh 27%.
For Cc1ncc(CNC(=O)N(CCCl)N=O)c(N)n1 the results were G9a block 17µM*!, L3MBTL1 block 8%, JMJD2A Tudor -34%, Sfp PPTase inh -28%, BAZ2B inh -10% and HP1b chromo inh 24%.

Compound activity (PubChem)
